# PubChem BioAssay
# The source made the active and inactive calls.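 Rule for the calls, unless noted: active = inhibition above 20% together with a positive visual image hit; inconclusive = visual image hit but inhibition not above 20%; inactive = no visual image hit.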
# Columns and labels:
# [1] = inhibitors of TNFa-induced NFkB p65 translocation, primary screen, imaging, HUVEC, MLSMR starter and 10KST1 sets (AID 438); settings: HUVEC TNFa-induced p65 nuclear translocation; cell count: measured here: nuclei count (cytotoxicity indicator), at 2.08 µM; inhibition: at 2 µM, stronger effect = higher value, 0% TNFa-plus-vehicle, 100% no-TNFa wells;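 note: compound added about 3h40 before a 20 min TNFalpha stimulation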;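 for inhibition: signal is the nuclear over cytoplasmic p65 intensity ratio per well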
# [2] = reduction of polyQ htt aggregates in cells – imaging, exon1htt(103Q)mCFP cells, high-content imaging, primary screen (AID 483;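 active = visual image review flags a hit and inhibition of aggregation exceeds 20%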;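 note: compound exposure lasted 3 days before fixation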;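 for nuclei count: percent of the per-plate median nuclei count of sample wells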); settings: exon1htt(103Q)mCFP cell line, aggregate imaging, at 2 µM; inhibition of aggregation: stronger effect = higher value; nuclei count: measured here: cell count, toxicity
# [3] = endothelial E-selectin expression blockers – imaging, HUVEC, immunofluorescence, MLSMR starter and 10KST1 sets, primary screen (AID 487;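 active = visually confirmed hit in the image check and inhibition above 20%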;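 for inhibition: signal is fraction of cell area covered by stained E-selectin grains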;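 for nuclei count: 100% = median nuclei count of all wells on the same plate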); settings: HUVEC TNFalpha-induced E-selectin immunofluorescence imaging, at 2 µM; inhibition: stronger effect = higher value; nuclei count: measured here: cell number, toxicity
# [4] = target: Voltage-gated potassium channel subunit beta-2 (Rattus norvegicus) (UniProt P62483); experiment: inhibitors of rat Kvbeta2 reductase activity – biochemical, NADPH fluorescence, primary screen (AID 622;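 active = fluorescence slope higher than the sample average by over 3 SD, cut at about -0.22 in these data, passing the limit was not always enough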;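 note: slope of raw intensity against log time taken from 70 to 1610 s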); settings: recombinant KvBeta, 4-cyanobenzaldehyde reduction, at 10 µM, stronger effect = higher value
# [5] = target: Voltage-gated potassium channel subunit beta-2 (Rattus norvegicus) (UniProt P62483); experiment: enhancers of rat Kvbeta2 NADPH turnover – biochemical, NADPH fluorescence, primary screen (AID 623;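 active = NADPH fluorescence slope more negative than the mean of all samples by about 3 SD, 99.7% confidence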;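 note: fluorescence intensity change per second fitted from 20 to 320 s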); settings: Recombinant KvBeta, NADPH fluorescence decrease slope, 10 min; at 10 µM; stronger effect = lower value
# [6] = target: Alpha-2C adrenergic receptor (Homo sapiens) (UniProt P18825); experiment: compounds altering alpha2C-coupled GIRK flux – cell-based, HEK293 alpha2C/GIRK1/2, thallium flux, primary screen (AID 624;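 active = fluorescence slope after compound addition differing from the mean of all screened samples at 99.7% confidence, in either direction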;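 note: slope of fluorescence ratio to pre-addition baseline per second over 15 to 24 s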); settings: thallium flux BTC fluorescence, at 10 µM, actives lie on both sides
# [7] = blockers of RIG-like receptor reporter activation – cell-based, Sendai virus stimulus, luciferase, 10K MLSCN set, TLR/RLR signaling modifier project, primary screen (AID 602276;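 active = inhibition at or above 50% at 10 µM; inactive = inhibition below 50%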;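 note: firefly luciferase from ISG56 promoter only with Renilla not read in this screen; 0% = Sendai virus plus DMSO and 100% = medium plus DMSO without virus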); settings: HEK293 RL24 IRF3 luciferase reporter, at 10 µM, stronger effect = higher value
# [8] = TLR3 IRF3 reporter activation blockers – cell-based, poly I:C stimulus, luciferase, 10K MLSCN set, primary screen (AID 602277;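 active = inhibition of the reporter signal at or above 50%; inactive = inhibition below 50%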); settings: HEK293-TLR3 RL24 IRF3 luciferase reporter, at 10 µM, stronger effect = higher value
# Alpha-2C adrenergic receptor (Homo sapiens), sequence (P18825 whole entry, looked up): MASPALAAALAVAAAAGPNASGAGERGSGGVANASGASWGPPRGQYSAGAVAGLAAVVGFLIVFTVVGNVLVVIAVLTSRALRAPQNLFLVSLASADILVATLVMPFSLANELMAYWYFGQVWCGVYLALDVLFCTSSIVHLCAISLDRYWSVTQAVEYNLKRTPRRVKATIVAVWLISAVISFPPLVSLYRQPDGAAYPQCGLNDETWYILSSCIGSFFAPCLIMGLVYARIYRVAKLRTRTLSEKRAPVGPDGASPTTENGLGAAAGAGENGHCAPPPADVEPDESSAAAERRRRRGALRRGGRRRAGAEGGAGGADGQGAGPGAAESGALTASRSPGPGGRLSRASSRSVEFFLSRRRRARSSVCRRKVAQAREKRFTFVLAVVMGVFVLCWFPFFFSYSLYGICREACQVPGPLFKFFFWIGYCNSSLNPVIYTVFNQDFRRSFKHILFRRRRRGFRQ
# Voltage-gated potassium channel subunit beta-2 (Rattus norvegicus), sequence (P62483 whole entry, looked up): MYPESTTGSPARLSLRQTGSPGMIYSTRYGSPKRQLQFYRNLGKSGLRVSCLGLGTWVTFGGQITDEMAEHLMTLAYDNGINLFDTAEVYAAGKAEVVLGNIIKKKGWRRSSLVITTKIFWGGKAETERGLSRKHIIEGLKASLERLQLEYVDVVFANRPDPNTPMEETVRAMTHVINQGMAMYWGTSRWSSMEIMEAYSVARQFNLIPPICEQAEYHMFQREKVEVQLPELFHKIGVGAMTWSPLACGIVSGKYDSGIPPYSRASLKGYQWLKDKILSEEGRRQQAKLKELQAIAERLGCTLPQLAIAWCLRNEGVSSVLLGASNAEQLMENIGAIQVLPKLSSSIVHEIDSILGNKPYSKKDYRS
Structure (SMILES),cell count [1],inhibition [1],inhibition of aggregation [2],nuclei count [2] [%],inhibition [3],nuclei count [3] [%],fluorescence slope [4],NADPH fluorescence slope [5],slope [6],inhibition [7],inhibition [8]
COc1cccc(-c2nnc(SCC(N)=O)n2-c2ccc(Cl)cc2)c1,327,-6.5% (inactive),-11.9% (inactive),107,-60.5% (inactive),94.5,-0.495 (inactive),-0.000142 (inactive),0.00431 (inactive),8.3% (inactive),13.1% (inactive)
COc1ccc(Cn2nnnc2C(c2ccccc2OC)N2CCC(C(N)=O)CC2)cc1 (stereo not drawn),315,4.4% (inactive),6.9% (inactive),74.4,-39.5% (inactive),114,-0.604 (inactive),-4.2e-05 (inactive),0.00453 (inactive),10.7% (inactive),25.5% (inactive)
CCCNC(=O)CS(=O)(=O)Cc1nc(-c2cccc(OC)c2)oc1C,781,3.5% (inactive),12.5% (inactive),99.7,-52% (inactive),127,-0.543 (inactive),4.4e-05 (inactive),0.007 (inactive),9.03% (inactive),-7.6% (inactive)
CCCCNC(=O)Cn1c(=O)n(C)c2ccccc21,600,6.9% (inactive),-14.7% (inactive),111,35.9% (inactive),103,-0.549 (inactive),-6.8e-06 (inactive),0.00707 (inactive),9.9% (inactive),30% (inactive)
COCCN1Cc2cccc(C(=O)Nc3cccnc3)c2C1=O,649,-26.5% (inactive),-6.7% (inactive),100,-39.6% (inactive),100,-0.503 (inactive),-0.000182 (inactive),0.00506 (inactive),6.71% (inactive),5.54% (inactive)
Cn1c(=O)c2c(nc(NCCCO)n2CCc2ccccc2)n(C)c1=O,422,9.7% (inactive),-11.3% (inactive),105,-27.9% (inactive),103,-0.506 (inactive),4.3e-05 (inactive),0.00351 (inactive),-9.22% (inactive),4.62% (inactive)
CC(C)(C)C(=O)NC1CCN(C(=O)N2CCCC2)CC1,685,-6.3% (inactive),-5.3% (inactive),107,-36.6% (inactive),118,-0.311 (inactive),-3.2e-05 (inactive),0.00525 (inactive),12.1% (inactive),20.9% (inactive)
CN(CCc1ccccn1)c1ncnc2[nH]ncc12,591,8.1% (inactive),-1.4% (inactive),71.8,55.8% (active),63.8,-0.325 (inactive),-3.6e-05 (inactive),0.0053 (inactive),-24.6% (inactive),-53.4% (inactive)
CC(C)Cc1cc(C(=O)Nc2c(F)cc(F)cc2Br)no1,783,7.4% (inactive),-5% (inactive),114,-4.5% (inactive),120,-0.594 (inactive),3.8e-06 (inactive),0.00483 (inactive),-6.27% (inactive),2.03% (inactive)
CC(C)OC(=O)CSc1nnc(-c2ccc(O)cc2)n1Cc1ccccc1,289,-1% (inactive),12.9% (inactive),106,-57.2% (inactive),105,-0.415 (inactive),-4.5e-05 (inactive),0.00549 (inactive),20.3% (inactive),16.8% (inactive)
Cn1c(SCC(=O)Nc2cccc3ccccc23)nc(O)cc1=O,548,-0.9% (inactive),-2.1% (inactive),113,17.2% (inactive),120,-0.42 (inactive),-4.6e-05 (inactive),0.00441 (inactive),11.6% (inactive),15.1% (inactive)
CCN=C1SC(CC(=O)Nc2ccccc2OCC)C(=O)N1CC (stereo not drawn),613,-14.1% (inactive),-12.5% (inactive),100,0.9% (inactive),92.3,-0.488 (inactive),-3.2e-05 (inactive),0.00493 (inactive),12.4% (inactive),20.8% (inactive)
CS(=O)(=O)NCC(c1cccnc1)N1CCN(c2ccc(F)cc2)CC1 (stereo not drawn),250,-10.2% (inactive),15.1% (inactive),33.8,27.3% (inactive),72.4,-0.34 (inactive),-4.2e-05 (inactive),0.00483 (inactive),-3.05% (inactive),1.56% (inactive)
O=C(NC1CCCC1)C(c1ccco1)N(Cc1ccccc1)C(=O)c1csnn1 (stereo not drawn),426,5.4% (inactive),-6.3% (inactive),97.6,-9.3% (inactive),107,-0.582 (inactive),-3.8e-05 (inactive),0.006 (inactive),17.4% (inactive),29.4% (inactive)
COc1ccccc1CNC(=O)CCNC(=O)Cn1ccc2ccccc2c1=O,749,-23.7% (inactive),8.2% (inactive),107,-16.3% (inactive),116,0.0111 (inactive),-1.6e-05 (inactive),0.00394 (inactive),7.16% (inactive),6.29% (inactive)
COc1ccc2cc(C(=O)NCc3ccco3)c(=Nc3ccc(C(=O)O)cc3)oc2c1,507,-12.8% (inactive),19% (inactive),96.3,-56.7% (inactive),120,-0.372 (inactive),-5.2e-05 (inactive),0.00401 (inactive),16.4% (inactive),3.42% (inactive)
CCN1CCN(C(c2ccc(F)cc2)c2nnnn2Cc2cccs2)CC1 (stereo not drawn),605,-8.6% (inactive),1.9% (inactive),48.7,-35.5% (inactive),96.1,-0.339 (inactive),1.5e-05 (inactive),0.00582 (inactive),4.23% (inactive),21.4% (inactive)
COc1ccccc1C1CC(c2ccc(C)cc2)Nc2ncnn21 (stereo not drawn),332,0.7% (inactive),-31.6% (inactive),109,-37.9% (inactive),119,-0.425 (inactive),4.9e-05 (inactive),0.00745 (inactive),-7.75% (inactive),-0.278% (inactive)
COc1ccc(C2C(C(=O)N3CCCC3)c3cc(OC)c(OC)cc3C(=O)N2C)cc1 (stereo not drawn),583,-21.8% (inactive),7.8% (inactive),111,-71.5% (inactive),115,-0.544 (inactive),-5.3e-05 (inactive),0.00513 (inactive),3.19% (inactive),12.2% (inactive)
COc1cccc(N2CCN(C(=O)C3C4C=CC5(CN(Cc6ccccc6Cl)C(=O)C35)O4)CC2)c1 (stereo not drawn),606,-11.6% (inactive),-3% (inactive),58.2,-66.5% (inactive),123,-0.402 (inactive),-3.2e-05 (inactive),0.00266 (inactive),-0.268% (inactive),13.1% (inactive)
COc1cccc(-c2cc(C(=O)NCc3ccc(Cl)cc3)no2)c1,475,-3.9% (inactive),-3.3% (inactive),103,13.3% (inactive),95.6,-0.474 (inactive),1.7e-05 (inactive),0.00826 (inactive),46% (inactive),-11.6% (inactive)
Cc1nc(NC2=NCN(CC3CCCO3)CN2)nc2ccccc12 (stereo not drawn),346,-11.7% (inactive),28.4% (active),84.3,29% (inactive),98.5,-0.548 (inactive),-8.4e-06 (inactive),0.00499 (inactive),15.3% (inactive),28.6% (inactive)
CCOC(=O)c1sc2cccc(F)c2c1N,546,-17.8% (inactive),24.4% (inactive),102,4.5% (inactive),110,-0.319 (inactive),-7.4e-05 (inactive),0.00522 (inactive),-3.55% (inactive),-14.4% (inactive)
COc1ccc(CC(=O)NC2CCN(CC(=O)Nc3ccc4c(c3)OCCO4)CC2)cc1OC,635,-1.6% (inactive),-5.8% (inactive),88.5,-29.5% (inactive),111,-0.428 (inactive),-6.5e-06 (inactive),0.00308 (inactive),6.1% (inactive),-5.8% (inactive)
c1cnc2c(SCc3ccc(-c4nnco4)cc3)cccc2c1,431,11.7% (inactive),-3.7% (inactive),100,-23.1% (inactive),107,-0.586 (inactive),-4.6e-06 (inactive),0.00482 (inactive),-53.9% (inactive),-92.3% (inactive)
CC1CCc2nn(CC(=O)NCc3ccc4c(c3)OCO4)cc2C1 (stereo not drawn),673,-6.1% (inactive),1.1% (inactive),103,-80.8% (inactive),124,-0.506 (inactive),-2.4e-05 (inactive),0.00628 (inactive),7.66% (inactive),18% (inactive)
O=C(Cn1c(=O)n(CC2CCCO2)c(=O)c2ccccc21)c1ccccc1 (stereo not drawn),361,4.4% (inactive),1.4% (inactive),103,4.5% (inactive),111,-0.51 (inactive),-3.9e-05 (inactive),0.00589 (inactive),10.8% (inactive),16.3% (inactive)
Cc1c(C(=O)Nc2cnccn2)oc2ccccc12,370,7.3% (inactive),7.5% (inactive),95.3,-97.6% (inactive),108,-0.371 (inactive),4.4e-05 (inactive),0.00977 (inactive),0.764% (inactive),-4.49% (inactive)
